Only some compounds are listed: those with a hit (about 2.8% of all), similar ones and a draw of the others.
SENP8 block-1 – human SENP8 protease inhibitors, primary screen, biochemical, fluorescence, Nedd8 protein substrate, uHTS; inhibition, % at 20 µM; recombinant SENP8; AID 602440, 2012; Sentrin-specific protease 8 (Homo sapiens), Q96LD8; 360,000 tested, 0.64% active; in the data active means inhibition mostly above about 40%, no sharp cut-off; inactive means mostly below about 27%
Target sequence (Q96LD8 whole entry, looked up): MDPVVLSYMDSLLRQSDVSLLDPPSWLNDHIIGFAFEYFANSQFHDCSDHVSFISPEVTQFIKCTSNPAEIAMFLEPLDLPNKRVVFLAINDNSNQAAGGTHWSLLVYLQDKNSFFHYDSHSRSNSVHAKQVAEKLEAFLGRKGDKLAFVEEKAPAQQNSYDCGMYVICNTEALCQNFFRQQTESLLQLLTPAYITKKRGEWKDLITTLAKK
SENP8 block-2 – SENP8 protease inhibitors, primary screen, biochemical, luminescence; inhibition, % at 10 µM; 330,000 tested, 1.2% active; purified SENP8, Z-RLRGG-aminoluciferin cleavage; Sentrin-specific protease 8 (Homo sapiens), Q96LD8; AID 2540, 2010; in the data active means inhibition above about 50%
Platelet DG rel – inhibitors of platelet dense granule secretion, primary screen, cell-based, MLPCN, human platelets | inhibition, %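 (compounds screened at 7.5 µM in platelet-rich plasma)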 | 300,000 tested, 0.22% active | AID 1663, 2009 | human platelet-rich plasma, SFLLRN dense granule ATP release, luminescence;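 active means mean replicate score, as percent of positive control, at or above 50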
SENP6 inh – SENP6 protease inhibitors, primary screen, biochemical, luminescence, uHTS | Recombinant SENP6 catalytic domain, aminoluciferin luminescence | 330,000 tested, 1.8% active | Sentrin-specific protease 6 (Homo sapiens), Q9GZR1 | inhibition, % at 10 µM;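 active means inhibition above about 50% at the single tested dose, limit read from the data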
HSP90 inh – HSP90 inhibitors, primary screen, cell lysate, luminescence. Rabbit reticulocyte lysate, luciferase refolding luminescence, 3 h. inhibition, % at 5.6 µM. 290,000 tested, 0.91% active. AID 1789, 2009;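 active means inhibition above the screen-wide mean plus 3 SD, computed separately per campaign, cut at about 16% in these data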;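 further: inhibitors lower the luminescence because luciferase stays unfolded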
SENP7 block – SENP7 protease inhibitors, primary screen, biochemical, luminescence, uHTS | recombinant SENP7, Z-RLRGG-aminoluciferin luminescence, 40 min | Sentrin-specific protease 7 (Homo sapiens), Q9BQF6 | 330,000 tested, 1.5% active | inhibition, % at 5 µM;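 active means inhibition above about 50% at the single test dose, limit read from the data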
SENP8 conf – human SENP8 protease inhibitors, confirmation, biochemical, Nedd8 protein substrate, single concentration; shares compounds with SENP8 block-1; purified SENP8, Nedd8-AMC/pro-Nedd8 cleavage fluorescence, 30 min; inhibition, % at 25 µM; 1,400 tested, 15% active; AID 624319, 2012; in the data active means inhibition mostly above about 39%, no sharp cut-off; inactive means mostly below about 34%
Each line names hits and unclear results; the compound was inactive in the other large screens (follow-up assays come after a bar, where shown).

CCOc1ccc(/C=C/C(=O)Nc2ccc(OC)cc2[N+](=O)[O-])cc1	SENP8 block-1 41 | SENP8 conf inactive
CCOC(=O)c1ccc(N2C(=O)Cc3ccccc3C2=O)cc1	SENP8 block-1 63 | SENP8 conf 27
Cc1nc(CS(=O)(=O)c2ccccn2)sc1C(=O)NNC(=O)c1c(F)cccc1Cl	SENP8 block-1 42 | SENP8 conf inactive
Cc1ccc(C(=O)N/C(=C/c2ccc(-c3cccc([N+](=O)[O-])c3)o2)C(=O)NC(C)C)cc1	SENP8 block-1 47 | SENP8 conf inactive
COCCNc1nc(Nc2ccc(C)cc2C)c2sccc2n1	none (no result: SENP8 block-2, Platelet DG rel, SENP6 inh, HSP90 inh, SENP7 block)
COc1cc(SC)ccc1C(=O)NCCNC(=O)c1nonc1N	none
CC(C)C[C@H](NC(=O)N1CC(=O)Nc2ccccc21)C(=O)N[C@H](Cc1c[nH]c2ccccc12)C(=O)O	SENP8 block-1 51 | SENP8 conf inactive
COCCN(C(=O)COC(=O)c1sccc1C)c1c(N)n(Cc2ccccc2)c(=O)[nH]c1=O	none
COc1ccc(/C(N)=N/OC(=O)c2cccs2)cc1OC	none
CCC(=O)N/N=C/c1ccc(-c2ccc([N+](=O)[O-])cc2)o1	none
CCCN(CC(=O)Nc1ccccc1OC)C(=O)C1=COCCO1	none (no result: Platelet DG rel, HSP90 inh)
Cc1nnc(SCc2ccccc2)nc1/C=C/NOCc1ccc(Cl)cc1Cl	SENP8 block-1 54 | SENP8 conf inactive
Cc1ccc(N=Nc2c(N)nn(-c3ccccc3)c2N)cc1	none
COc1ccc(C2c3[nH]c4ccccc4c3C[C@H]3C(=O)N(c4ccccc4C(=O)N4CCC[C@H]4C(=O)O)C(=O)N23)cc1 (stereo not given in full)	SENP8 block-1 42 | SENP8 conf inactive
C/C(=N\NC(N)=S)C1(C)CC2(CC(C)(C)OC2=O)C(=O)O1 (stereo not given)	none
CCCCc1ccc(NC(=S)Nc2ccc(Nc3ccc(OC)cc3)cc2)cc1	SENP8 block-1 42 | SENP8 conf inactive
COc1ccc2c(c1)Cc1sc(NC(=O)c3cccnc3)nc1-2	SENP8 block-1 64, SENP8 block-2 86, SENP6 inh 89, SENP7 block 84 | SENP8 conf inactive
COc1ccc2[nH]cc(CCNC(=O)COc3ccc4ccc(=O)oc4c3)c2c1	SENP8 block-1 42 | SENP8 conf inactive
COc1c(O)cc2c(c1O)[C@@H]1O[C@H](CO)[C@@H](O)[C@H](O)C1OC2=O (stereo not given in full)	SENP8 block-1 43 (no result: HSP90 inh) | SENP8 conf inactive
S=C(NCc1ccccc1)Nc1ccncc1	none
COc1ccccc1-c1cc(C(F)(F)F)nc(S(=O)(=O)CCCC(=O)N2CCOCC2)n1	none
COc1cccc(C2c3[nH]c4ccccc4c3C[C@H]3C(=O)N(c4ccccc4C(=O)NCCCN4CCOCC4)C(=O)N23)c1 (stereo not given in full)	SENP8 block-1 51 | SENP8 conf inactive
COc1cc(CCC(O)CC(=O)CCc2ccccc2)ccc1O (stereo not given)	SENP8 block-1 46 | SENP8 conf inactive

Source: PubChem
